# Rtt109 HAT inh = C. albicans Rtt109 histone acetyltransferase inhibition; Q5AAJ8; purified Rtt109/Vps75, ThioGlo CoA-SH fluorescence, 4 h; inhibition, % at 34.9 µM; actives 0.16% (n = 330,000); AID 540336;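 active means inhibition of at least 50% in every replicate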
# Target sequence (Q5AAJ8 whole entry, looked up): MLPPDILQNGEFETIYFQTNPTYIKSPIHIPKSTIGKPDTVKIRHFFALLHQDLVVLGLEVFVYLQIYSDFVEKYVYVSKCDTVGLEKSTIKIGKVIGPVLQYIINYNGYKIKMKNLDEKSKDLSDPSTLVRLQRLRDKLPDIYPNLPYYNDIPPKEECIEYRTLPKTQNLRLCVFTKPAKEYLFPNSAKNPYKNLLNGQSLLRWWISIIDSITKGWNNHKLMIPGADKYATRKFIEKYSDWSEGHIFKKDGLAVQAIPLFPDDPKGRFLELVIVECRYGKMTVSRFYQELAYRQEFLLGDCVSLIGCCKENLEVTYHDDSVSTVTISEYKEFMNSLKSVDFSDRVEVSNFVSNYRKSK
# SKKanGAS inh = inhibitors of SKKanGAS S. pyogenes growth in kanamycin (SK-promoter or general growth effect). BacTiter-Glo, 6 h. inhibition, % at 7.5 µM. AID 1662. actives 1.3% (n = 300,000);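 active means mean replicate score, as percent of positive control median, at least 50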;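 further: strain carries kanamycin resistance gene driven by streptokinase promoter and grows in 40 µg/ml kanamycin; loss of luminescence reflects streptokinase promoter inhibition or plain growth inhibition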
# PHOSPHO1 inh = blocks human PHOSPHO1 phosphatase activity | Q8TCT1 | recombinant PHOSPHO1, absorbance phosphatase assay | inhibition, % at 13.3 µM | actives 1.1% (n = 290,000) | AID 1565; in the data active means inhibition above about 60%
# Target sequence (Q8TCT1 whole entry, looked up): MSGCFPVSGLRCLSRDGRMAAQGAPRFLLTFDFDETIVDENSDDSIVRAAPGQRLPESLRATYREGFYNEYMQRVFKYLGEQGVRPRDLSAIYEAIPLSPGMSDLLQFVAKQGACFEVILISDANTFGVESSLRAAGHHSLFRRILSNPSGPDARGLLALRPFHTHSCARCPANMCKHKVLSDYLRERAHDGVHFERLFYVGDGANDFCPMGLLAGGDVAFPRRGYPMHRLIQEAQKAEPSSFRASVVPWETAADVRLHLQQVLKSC
# Platelet DG rel = modulates dense granule release in human platelets; human platelet-rich plasma, SFLLRN dense granule ATP release, luminescence; inhibition, %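 (compounds screened at 7.5 µM in platelet-rich plasma)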; actives 0.22% (n = 300,000); AID 1663;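 active means mean replicate score, as percent of positive control, at or above 50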
# TPT1 inh = C. albicans TPT1 enzyme inhibition; recombinant caTPT1, FP RNA substrate dephosphorylation; inhibition, % at 5 µM; actives 0.81% (n = 300,000);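 active means inhibition above the mean of all tested compounds plus 3 SD, set per screening campaign, cut at about 24% in these data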
# WT yeast gro inh = growth inhibition of WT yeast, mitochondrial fusion screen. inhibition, % at 10 µM. actives 2.1% (n = 190,000). mitochondrial fusion phenotypic screen, WT strain; in the data active means inhibition above about 58%; tested in S. cerevisiae
# Hits are given with their value; i = inactive; ? = inconclusive; nt = not tested or not shown. Compounds with a hit are over-represented: about 3.9% of the library has one in this group of screens.
SMILES,Rtt109 HAT inh,SKKanGAS inh,PHOSPHO1 inh,Platelet DG rel,TPT1 inh,WT yeast gro inh
Cc1ccc(OCC(=O)N(C)CC(=O)Nc2ccccc2Cl)c([N+](=O)[O-])n1,i,nt,nt,nt,nt,nt
O=C(NCc1ccccn1)c1cccc(NS(=O)(=O)c2ccc(Br)cc2)c1,i,nt,nt,nt,nt,nt
COC(=O)c1c(NS(=O)(=O)c2ccc3ccccc3c2)sc2c1CCCC2,i,i,71,i,i,i
CCOc1ccccc1NC(C)C(=O)Nc1cc(C(F)(F)F)ccc1N1CCOCC1 (stereo not drawn),i,i,i,i,i,68.7
O=C(Nn1c(C2CCCCC2)nc2ccccc2c1=O)c1cc(Cl)ccc1[N+](=O)[O-],i,i,i,i,i,i
Cc1nc2c3cnn(-c4ccccc4)c3ncn2n1,i,i,i,i,i,i
Cc1cccc(N2CC(C(=O)OCc3ccc([N+](=O)[O-])cc3)CC2=O)c1 (stereo not drawn),i,i,60,i,i,i
CCN(CC)N=Nc1[nH]nc2nc(C)cc(C)c12,i,i,69,i,i,i
Clc1ccc(-c2nnc(-c3ccccc3)c(N3CCSCC3)n2)cc1,i,i,i,i,i,64.7
CC1CCC(NC(=O)c2ccc(NC(=O)CC3SC(N4CCCC4)=NC3=O)cc2)CC1 (stereo not drawn),i,i,nt,i,i,nt
c1ccc(-c2cncn2-c2ccccc2)cc1,i,i,nt,i,i,nt
O=Cc1c(Sc2ccccc2)nc2ccccn2c1=O,i,i,i,i,i,i
COc1ccc(NC(=O)C2C(c3ccccc3)C2(Cl)Cl)c(OC)c1 (stereo not drawn),i,i,i,i,i,nt
CC(=O)N1N=C(c2ccc(C)cc2)OC1c1ccc(C(C)C)cc1 (stereo not drawn),i,?,i,i,i,69
CCOc1ccccc1NC(=O)CSc1nnnn1C1CCCC1,i,i,i,i,i,nt
CN(C)C(=S)c1ccccc1,i,i,i,i,i,nt
Cc1ccc(NC(=O)CCS(=O)(=O)c2cccc3nonc23)c(Br)c1,i,i,i,i,i,nt
CCCCCCCC(=O)NNC(=O)c1c(O)c2ccccc2[nH]c1=O,i,i,i,i,i,nt
CC(=O)Nc1cc2c(cc1Br)-c1ccccc1C2,i,nt,nt,nt,nt,nt
CCCOc1ccc(CCc2n[nH]c(=S)n2Cc2ccccc2)cc1,i,i,79,i,i,i
COC(=O)c1c(C)[nH]c(C(=O)C(C)OC(=O)c2cnc(C)cn2)c1C (stereo not drawn),i,nt,nt,nt,nt,nt
CCOc1c(C)cnc2c1c(=O)n(Cc1c(F)cccc1Cl)c(=O)n2C,i,i,i,i,i,nt
OCC[C@H]1C[C@@H](O)[C@H](O)[C@@]2(OCc3ccccc32)O1,i,nt,nt,nt,i,nt
O=C(O)CSCC(=O)Nc1cc(C(F)(F)F)ccc1Cl,66,i,i,i,i,i
COC(=O)c1[nH]c2ccccc2c1NC(=O)C(C)N1CCN(C(=O)c2ccco2)CC1 (stereo not drawn),i,i,72,i,i,i
SMILES,Rtt109 HAT inh,SKKanGAS inh,PHOSPHO1 inh,Platelet DG rel,TPT1 inh,WT yeast gro inh
COc1ccc(/C=N/Nc2ncccc2[N+](=O)[O-])c(OC)c1,nt,i,i,79,i,i
CC(=O)Oc1cc2c(cc1Cl)C1(CC(c3ccccc3Cl)O2)CC(C)(C)NC(=S)N1 (stereo not drawn),i,i,i,nt,i,63
O=C(C1CCN(S(=O)(=O)c2cccc3nsnc23)CC1)N1CCCc2ccccc21,i,i,60.5,i,i,i
C=CCn1c(CSc2nc3ccccc3s2)n[nH]c1=S,i,i,106,i,i,i
CC1CN(C(=O)c2cc(S(=O)(=O)N3CCCCC3)ccc2Cl)CC(C)O1 (stereo not drawn),i,nt,nt,nt,nt,nt
COc1cccc(-n2nc3c(=S)[nH]nc(C)c3c2C)c1,i,i,60.3,i,i,i
S=C(NCCc1ccccc1)N/N=C/c1ccc(Cl)cc1,i,65.0,i,i,i,nt
O=[N+]([O-])c1ccc(NC(=S)NCCc2ccc(Cl)cc2)cc1,i,98.5,i,i,i,83.3
COc1cc(NC(=O)c2c(F)c(F)c(OC)c(F)c2F)ccc1NC(=O)c1cccs1,i,i,i,i,i,nt
CN(C)c1ccc(C2/C(=C(/O)c3ccc(Br)cc3)C(=O)C(=O)N2C)cc1 (stereo not drawn),i,i,i,i,i,nt
C(=C\c1ccccc1)/CSc1nnc(-c2ccccc2)n1Cc1ccco1,i,i,80.1,i,i,i
Cc1ccc(CC(=O)Nc2nccs2)cc1C,i,i,i,i,i,nt
CCOC(=O)c1c(C)[nH]c(N=Nc2ccccc2)c1C,i,i,i,i,i,75
C(=N\N1CCN(C2c3ccccc3-c3ccccc32)CC1)/c1cccnc1,i,i,i,i,i,i
CCN(CC)C(=O)C(=O)Nc1cc(C(F)(F)F)ccc1Cl,i,i,75,nt,i,i
CCn1c(-c2ccc(Cl)cc2)n[nH]c1=S,i,i,71,i,i,i
CCCSc1nc2sc3c(c2c(=O)[nH]1)CCN(Cc1ccccc1)C3,i,i,i,i,82,i
COc1cc2ccccc2cc1C(=O)Nc1ccc(O)cc1,i,i,i,i,i,nt
CCCCn1c(-c2ccc([N+](=O)[O-])cc2)n[nH]c1=S,i,i,102,i,i,i
CC(Oc1ccc(Cl)cc1Cl)C(=O)NC(=S)N1CCc2ccccc21 (stereo not drawn),i,104,i,i,i,i
Cc1ccc(S(=O)(=O)N2CCN(C(=O)c3ccc4ccccc4n3)CC2)c(C)c1,i,nt,nt,nt,nt,nt
O=C(Nc1ncccc1O)c1ccc(Cl)c(S(=O)(=O)N2CCCCC2)c1,i,i,nt,i,i,nt
Cc1noc(C)c1S(=O)(=O)N(CCc1ccccc1)Cc1ccccc1,i,54.4,i,i,i,69.7
CCc1nc2ccccc2c(=O)n1NC(=O)c1c(O)c2ccccc2n(CC)c1=O,i,i,i,i,i,i
Cc1ccnc(NC(c2ccccc2)c2ccc3cccnc3c2O)c1 (stereo not drawn),i,nt,nt,nt,nt,nt
SMILES,Rtt109 HAT inh,SKKanGAS inh,PHOSPHO1 inh,Platelet DG rel,TPT1 inh,WT yeast gro inh
CCn1c(CSc2nc3ccccc3s2)n[nH]c1=S,i,i,96,i,i,i
Cc1cc(C(=O)CSc2nc3ccccc3[nH]2)c(C)n1CC1CCCO1 (stereo not drawn),i,i,i,i,i,i
COc1ccccc1NC(=O)COC(=O)c1c[nH]c(=O)[nH]c1=O,i,i,i,i,i,nt
Cc1ccc(C(NC(=O)Nc2ccccn2)C(Cl)(Cl)Cl)cc1F (stereo not drawn),i,i,i,i,i,nt
O=C(COC(=O)c1c[nH]c(=O)[nH]c1=O)Nc1ccccc1Br,i,i,i,82.0,i,nt
CC(C)(C)c1nnc2sc(SCC(=O)N3CCCCC3)nn2c1=O,i,nt,nt,nt,nt,nt

# High-throughput results as filed in PubChem.
